# Assay outcomes deposited in PubChem by several laboratories.
# A selection: hits, their analogues and other compounds. The true share with any hit is near 5.4%.
# rCAG binder – r(CAG) repeat RNA binding; AID 651821; TO-PRO-1 dye displacement fluorescence; inhibition, % at 3 µM; actives 1.3% (n = 370,000);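 active means inhibition above the plate cutoff, the mean of all test compounds on that plate plus 3 SD, cut at about 35% in these data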;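 further: 0% = DMSO alone and 100% = 100 µM mitoxantrone as full dye displacement; higher means more dye released from RNA so lower well fluorescence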
# aDG glyco act – increases alpha dystroglycan glycosylation; Pro5-aDG cells, alpha-DG glycosylation AlphaScreen (IIH6); 0% Pro5, 100% B10-LARGE cell signal; activation, % at 10 µM; actives 0.22% (n = 360,000);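 active means activation of at least 8% versus controls, or a plate z-score of at least 8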;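 further: Pro5 are CHO cells carrying HIG-tagged alpha-DG that lacks glycosylation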
# PHOSPHO1 inh – blocks human PHOSPHO1 phosphatase activity; Q8TCT1; actives 1.1% (n = 290,000); recombinant PHOSPHO1, absorbance phosphatase assay; inhibition, % at 13.3 µM; AID 1565; in the data active means inhibition above about 60%
# Target sequence (Q8TCT1 whole entry, looked up): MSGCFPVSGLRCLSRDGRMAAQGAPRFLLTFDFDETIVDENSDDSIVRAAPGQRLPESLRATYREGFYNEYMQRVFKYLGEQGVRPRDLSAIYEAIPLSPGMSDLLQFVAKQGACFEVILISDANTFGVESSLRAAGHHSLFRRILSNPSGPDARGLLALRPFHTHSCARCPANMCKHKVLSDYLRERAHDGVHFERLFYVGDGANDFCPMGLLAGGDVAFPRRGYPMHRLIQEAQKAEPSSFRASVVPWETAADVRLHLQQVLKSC
# ALR inh – human ALR oxidase inhibition via reduced H2O2; actives 3.8% (n = 290,000); P55789; AID 485317; purified ALR, DTT oxidation, H2O2 HRP-luminol luminescence; inhibition, % (test concentration not listed);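 active means mean replicate inhibition above about 79%, with every replicate also reaching it, limit read from the data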
# Target sequence (P55789 whole entry, looked up): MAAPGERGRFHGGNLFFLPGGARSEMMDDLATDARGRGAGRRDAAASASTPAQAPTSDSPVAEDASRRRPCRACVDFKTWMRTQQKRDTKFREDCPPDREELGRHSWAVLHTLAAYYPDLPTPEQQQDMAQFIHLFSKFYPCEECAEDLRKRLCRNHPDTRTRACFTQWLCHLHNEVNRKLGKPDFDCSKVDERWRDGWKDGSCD
# APOBEC3A inh – blocks human APOBEC3A ssDNA deamination; P31941; recombinant A3A, FAM/TAMRA ssDNA deamination fluorescence; inhibition, % at 20 µM; actives 0.41% (n = 330,000);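 active means at least 40% inhibition at 20 µM here, with at most 30% in a related deaminase screen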;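 further: plate controls were A3A with DMSO for no effect and wells lacking A3A enzyme for full effect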
# A3G deaminase – inhibitors of human APOBEC3G DNA deaminase. actives 0.28% (n = 330,000). recombinant A3G, ssDNA deamination FAM/TAMRA fluorescence. inhibition, % at 20 µM;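 active means inhibition of at least 40% at 20 µM, with no more than 30% in the related APOBEC3A deaminase screen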;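 further: plate controls were DMSO wells with A3G for no effect and wells lacking A3G enzyme for full effect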
# rCAG binder conf – r(CAG) RNA repeat binding, confirmation. shares compounds with rCAG binder. TO-PRO-1 dye displacement fluorescence. inhibition, % at 3 µM. actives 70% (n = 4,300). AID 652065;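 active means inhibition above a per-plate cutoff, the mean inhibition of sample wells plus 3 SD, cut at about 35% in these data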;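 further: loss of TO-PRO-1 fluorescence as compound displaces dye from 1x1 AA loop RNA; 0% = DMSO only wells and 100% = 100 µM mitoxantrone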
# DNA CAG counter – counter-screen for rCAG RNA binders: DNA CAG dye complex inhibitors | shares compounds with rCAG binder | inhibition, % at 3 µM | actives 94% (n = 4,300) | d(CAG) DNA oligo TO-PRO-1 dye displacement, fluorescence;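 active means inhibition above its plate's cutoff, the mean test-well inhibition plus 3 SD, cut at about 4.8% in these data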;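 further: 0% = DNA dye mix with DMSO and 100% = 100 µM mitoxantrone; hits displace the dye from DNA and so lower well fluorescence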
# Starred values were filed as active, the others as inactive; · = no result shown.
SMILES,rCAG binder,aDG glyco act,PHOSPHO1 inh,ALR inh,APOBEC3A inh,A3G deaminase,rCAG binder conf,DNA CAG counter
O=C(NNC(=S)Nc1cccc(C(F)(F)F)c1)c1ccc(Cl)cc1Cl,62.4*,-0.2,-4.9,47.7,-4.2,-7.9,59.0*,20.9*
COc1cc(NC(=O)C2CCN(S(=O)(=O)c3ccc4[nH]c(=O)oc4c3)CC2)cc(OC)c1,35.7*,-0.1,16.9,-39.1,3.1,22.6,23.2,9.2*
COCc1[nH]nc2c1C(c1ccc(C)cc1)N(c1ccc(OC)cc1)C2=O (configuration not stated),2.4,·,·,·,·,·,·,·
Cc1ccc([N+](=O)[O-])cc1-c1[nH]c(-c2ccc(O)c(O)c2)nc1-c1ccccc1,35.5*,0.0,17.1,96.7*,-2.0,-2.8,37.3*,19.4*
Cc1ccc(-c2nc(-c3ccc(Cl)cc3)sc2CC(=O)O)c(C)c1,44.9*,-0.5,-3.7,98.6*,-3.0,-5.8,30.5,8.7*
CC(=O)Nc1ccc(S(=O)(=O)Nc2nc3ccccc3nc2Nc2cccc(O)c2)cc1,58.6*,0.0,15.9,81.8*,-5.8,-6.3,46.0*,11.8*
O=C(CN1CCOCC1)N1CCOCC1,2.6,-0.1,·,·,·,·,·,·
O=[N+]([O-])c1ccc2nc(NS(=O)(=O)c3ccc(F)cc3)sc2c1,43.2*,-0.1,24.0,-3.0,-0.8,-5.9,27.9,4.3
Nc1c(/C=C2\C=Nc3ccccc32)c(=O)nc2sc(CC(=O)N3CCOCC3)nn12,47.6*,0.2,29.8,·,-1.5,-2.5,31.3,8.7*
CC[C@H](C)[C@H]1CNC(=O)C(=O)N1CC1CCN(CC(C)C)CC1,1.0,·,·,·,·,·,·,·
CCOc1ccc2nc(NC(=O)CSc3nc(-c4ccccc4)c(C#N)c(=O)[nH]3)sc2c1,82.9*,0.7,-21.2,·,0.2,-4.6,88.2*,68.9*
CC(C)CCN(C)[C@H]1C[C@H]2c3[nH]c4ccccc4c3CCN2C[C@H]1[C@H](C)O,-2.2,·,·,·,·,·,·,·
CC(C)NC(=O)N[C@H]1C[C@@H]2O[C@@H](CO)CC[C@@H]2O[C@@H]1CCc1ccc(-c2ccc(F)cc2)cc1,-0.6,·,·,·,·,·,·,·
CCN(c1ccccc1)S(=O)(=O)c1ccc(C(=O)Nc2nnc(C3CC3)o2)cc1,23.8,0.8,-20.9,6.9,-0.9,-2.4,·,·
N#C/C(=C(/O)COC(=O)c1ccc(C#N)cc1)c1nc2ccccc2s1,38.2*,0.2,-14.7,3.6,-4.3,-7.7,39.9*,16.9*
COc1ccc(-c2nn(-c3ccccc3)cc2/C=C/C(=O)O)cc1[N+](=O)[O-],56.0*,-0.1,23.9,16.9,2.9,-2.9,48.2*,11.7*
Cc1ccc(S(=O)(=O)NN=C(c2ccccc2)c2cccs2)cc1,35.6*,0.1,·,·,·,·,18.9,6.7*
O=c1c(-c2c(O)cc(O)c3c(=O)cc(-c4ccc(O)cc4)oc23)c(-c2ccc(O)cc2)oc2cc(O)cc(O)c12,48.6*,-0.2,8.5,52.1,31.5,44.0,35.9*,16.0*
CC(C)(C)c1ccc(S(=O)(=O)NC(=O)C2(C)CCN2C(=O)Cc2cccc3ccccc23)cc1 (configuration not stated),71.3*,-0.2,·,·,·,·,62.2*,24.8*
Cc1cc(C)cc(N(CC(=O)Nc2ccc(C)cc2Cl)S(=O)(=O)c2c(C)[nH]c(=O)[nH]c2=O)c1,40.4*,0.0,14.0,19.2,0.7,0.7,53.6*,16.7*
CC(C)Oc1ccc(C(=O)CCN2CCOCC2)cc1,-5.3,0.3,·,53.0,0.1,4.0,·,·
CCCCOc1cccc(C(=O)Nc2ccc(S(=O)(=O)Nc3nnc(CC)s3)cc2)c1,79.8*,0.1,36.0,97.0*,-6.4,-4.6,73.2*,37.1*
